From PubChem BioAssay (Tox21)
Records with an inconclusive call do not appear. Active and inactive are the calls of the source. Unless noted, the call rests on the fitted dose curve; in most records, active means well fitted curve in the direction sought with a large enough effect in the repeat runs; inconclusive means weak or mixed curves; inactive means no such curve, though single readings can be large; an effect the other way counts as inactive or inconclusive.

Columns and labels:
[1] = qHTS assay to identify small molecule antagonists of the androgen receptor (AR) signaling pathway using the MDA cell line in the presence of 0.5 nM R1881 - cell viability counter screen (AID 1259242); further: nearly all actives have a fitted effect of over 45% in size
In short: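 Counter screen for cytotoxicity run in the same wells as the AR antagonist reporter screen: MDA-kb2 cells were treated 16 hr with test compounds and 0.5 nM R1881, then live-cell protease activity was measured by fluorescence.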

[2] = qHTS assay to identify small molecule phospholipidosis (PLD) inducers (AID 1259344; active means well fitted curve in the direction sought with a large enough effect; an effect the other way counts as inactive or inconclusive)
In short: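 Fluorescent phospholipid staining (LipidTOX Red) measured by automated microscopy in fixed HepG2 cells after 24 h treatment; nuclei counterstained with Hoechst 33342; amiodarone as reference inducer.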

[3] = qHTS assay to identify small molecule HDAC inhibitors (AID 1259364); further: top concentration of the series differs between compounds; nearly all actives have a fitted effect of over 45% in size
In short: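 Luminescence from a cell-permeant luminogenic class I/II HDAC substrate reports endogenous deacetylase activity in intact HCT-116 cells treated with compounds for 2 h.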

[4] = qHTS assay to identify small molecule HDAC inhibitors - cell viability counter screen (AID 1259365); further: series mostly up to about 92 µM; nearly all actives have a fitted effect of over 50% in size
In short: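 To flag cytotoxic hits, 1,500 wild-type HCT-116 cells per well, plated the day before, receive test compounds for 2hr at 37 C before CellTiter-Glo reagent and a luminescence read.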

[5] = qHTS assay to identify small molecule agonists of the sonic hedgehog signaling (Shh) pathway - cell viability counter screen (AID 1259366); further: nearly all actives have a fitted effect of over 50% in size
In short: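 Fluorescence from CellTiter-Fluor reports live cells in this counter screen. NIH/3T3-derived Gli1-Luc reporter cells receive test compounds for 24hr at 37C; reagent goes in at 23hr.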

[6] = qHTS assay to identify small molecule antagonists of the sonic hedgehog signaling (Shh) pathway - cell viability counter screen (AID 1259367); further: nearly all actives have a fitted effect of over 55% in size
In short: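 Using CellTiter-Fluor, viability of Gli1-Luc reporter 3T3 cells is read by fluorescence in the wells used for the Shh luciferase assay. Treatment lasts 23 hr with conditioned medium, then reagent 1 hr at 37C.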

[7] = qHTS assay to identify small molecule agonists of the sonic hedgehog signaling (Shh) pathway (AID 1259368; calls by dose curve;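 further: NIH/3T3-derived 3T3Gli1-Luc cells carrying a stable Gli1-driven firefly luciferase reporter; series mostly up to about 92 µM; nearly all actives have a fitted effect of over 15% in size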)
In short: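 3T3Gli1-Luc (NIH/3T3 clone, stable Gli1-Luc); 4 hr pre-incubation, then cpd in DMSO 24 hr, 37 C/5% CO2; luciferase reagent 30 min RT; luminescence.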

[8] = qHTS assay to identify small molecule antagonists of the sonic hedgehog signaling (Shh) pathway (AID 1259369; calls by dose curve; further: nearly all actives have a fitted effect of over 45% in size)
In short: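 3T3Gli1-Luc, conditioned-medium-stimulated, 24hr cpd, 37C/5% CO2; Gli1-driven firefly Luc luminescence after 30min RT with luciferase reagent. Cells plated 4hr before cpd.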

[9] = target: Estrogen receptor beta (Homo sapiens) (UniProt Q92731); experiment: qHTS assay to identify small molecule agonists of the estrogen receptor beta (ER-beta) signaling pathway (AID 1259377; active means well fitted activation curve with a large enough effect in the signal ratio in the repeat runs, not every such curve was filed as active; the % refers to the signal ratio)
Estrogen receptor beta (Homo sapiens), sequence (Q92731 whole entry, looked up): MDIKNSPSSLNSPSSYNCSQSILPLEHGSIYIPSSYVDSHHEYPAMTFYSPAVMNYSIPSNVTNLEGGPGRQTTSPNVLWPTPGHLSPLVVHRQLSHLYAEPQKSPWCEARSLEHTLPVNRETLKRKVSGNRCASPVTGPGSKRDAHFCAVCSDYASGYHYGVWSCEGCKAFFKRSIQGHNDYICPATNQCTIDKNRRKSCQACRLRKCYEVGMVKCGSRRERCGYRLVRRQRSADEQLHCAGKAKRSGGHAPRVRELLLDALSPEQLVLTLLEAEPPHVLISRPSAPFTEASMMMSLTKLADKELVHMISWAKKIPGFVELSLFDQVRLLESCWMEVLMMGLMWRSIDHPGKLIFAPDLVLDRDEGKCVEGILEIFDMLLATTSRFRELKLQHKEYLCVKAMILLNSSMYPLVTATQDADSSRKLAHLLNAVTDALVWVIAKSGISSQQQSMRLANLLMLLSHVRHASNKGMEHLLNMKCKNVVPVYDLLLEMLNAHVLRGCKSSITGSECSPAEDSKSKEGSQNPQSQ
In short: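 Screening used GripTite ER-beta-UAS-bla cells held in 2% charcoal-stripped FBS medium. After overnight (16 hr) compound incubation at 37C, beta-lactamase activity was detected with a FRET substrate by fluorescence.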

[10] = qHTS assay to identify small molecule agonists of the androgen receptor (AR) signaling pathway in the presence of an antagonist - cell viability counter screen (AID 1259379);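 further: MDA-kb2 human breast cancer cells carrying an MMTV luciferase reporter; series mostly up to about 92 µM; nearly all actives have a fitted effect of over 25% in size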
In short: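 Cells: MDA-kb2 (MMTV-luc, AR and GR elements), 3,000/well, 5 hr settle. Added: nilutamide 3.0uM final, then compounds (15 conc.). Incubation: 16 hr, 37C, no CO2. Read-out: CellTiter-Fluor, 1 hr, fluorescence.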

[11] = qHTS assay to identify small molecule agonists of the estrogen receptor beta (ER-beta) signaling pathway - cell viability counter screen (AID 1259380); further: nearly all actives have a fitted effect of over 30% in size
In short: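 HEK293T ER-beta-UAS-bla; 2% CS-FBS; 6 hr pre-plate, 16 hr cpd at 37C/5% CO2; LiveBLAzer read first, then CellTiter-Glo 30 min RT, luminescence.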

[12] = qHTS assay to identify small molecule antagonists of the estrogen receptor beta (ER-beta) signaling pathway - cell viability counter screen (AID 1259382);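 further: HEK293T cells carrying ER-beta-UAS-bla reporter stimulated with estradiol; series mostly up to about 92 µM; nearly all actives have a fitted effect of over 55% in size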
In short: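 Cells: ER-beta-UAS-bla HEK293T, 2,000/well, 2% CS-FBS, 6 hr settle. Cpd + E2 (1nM final), 16 hr, 37C/5% CO2. Bla FRET substrate 2 hr RT, then CellTiter-Glo 30 min RT, luminescence.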

[13] = qHTS assay to identify small molecule agonists of the estrogen receptor alpha (ER-alpha) signaling pathway in the presence of an antagonist - cell viability counter screen (AID 1259386);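 further: series mostly up to about 92 µM; cells exposed to compounds for 22 h at 37 °C before the viability read; nearly all actives have a fitted effect of over 30% in size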
In short: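 VM7Luc4E2, stripped-serum pre-culture 5 d; 24hr plating; +ICI-182,780 10.0nM final; cpds 15 conc, 22hr, 37C/5% CO2; CellTiter-Fluor added at 21hr, fluorescence 1hr later.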

[14] = target: Estrogen receptor (Homo sapiens) (UniProt P03372); experiment: qHTS assay to identify small molecule agonists of the estrogen receptor alpha (ER-alpha) signaling pathway in the presence of an antagonist (AID 1259383; calls by dose curve; further: top concentration of the series differs between compounds; nearly all actives have a fitted effect of over 15% in size)
Estrogen receptor (Homo sapiens), sequence (P03372 whole entry, looked up): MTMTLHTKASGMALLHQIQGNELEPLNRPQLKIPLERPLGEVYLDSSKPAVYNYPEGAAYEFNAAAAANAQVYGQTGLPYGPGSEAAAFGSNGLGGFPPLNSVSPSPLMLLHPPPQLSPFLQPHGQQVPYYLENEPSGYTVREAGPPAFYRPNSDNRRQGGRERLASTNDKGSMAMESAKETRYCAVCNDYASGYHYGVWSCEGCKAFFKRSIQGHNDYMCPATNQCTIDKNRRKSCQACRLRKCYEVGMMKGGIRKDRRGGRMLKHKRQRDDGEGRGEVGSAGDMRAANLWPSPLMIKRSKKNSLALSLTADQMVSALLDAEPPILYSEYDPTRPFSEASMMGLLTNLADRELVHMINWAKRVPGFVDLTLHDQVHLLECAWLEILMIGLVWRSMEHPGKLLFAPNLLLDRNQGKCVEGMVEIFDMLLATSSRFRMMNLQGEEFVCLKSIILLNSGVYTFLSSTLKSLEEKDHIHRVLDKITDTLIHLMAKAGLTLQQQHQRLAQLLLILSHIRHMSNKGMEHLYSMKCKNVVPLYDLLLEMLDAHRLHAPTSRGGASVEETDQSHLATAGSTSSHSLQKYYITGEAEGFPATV
In short: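 VM7Luc4E2, endog. ER-alpha + 4×ERE-luc; charcoal-stripped FBS, phenol red-free, 5 d; 24hr plating; +10.0nM ICI-182,780 (final); cpds 15 conc, 22hr, 37C/5% CO2; ONE-Glo luminescence.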

[15] = qHTS assay to identify small molecule agonists or antagonists of the thyroid stimulating hormone receptor (TSHR) signaling pathway - wild type cell line counter screen (AID 1259384; calls by dose curve)
In short: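 Counter screen in untransfected Hek293: compounds (15-point titration, triplicate) plus phosphodiesterase inhibitor Ro20-1724 added after 18 h plating; 30 min RT. Intracellular cAMP via competitive d2/cryptate immunoassay, 1 h incubation.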

[16] = target: Thyrotropin receptor (Homo sapiens) (UniProt P16473); experiment: qHTS assay to identify small molecule antagonists of the thyroid stimulating hormone receptor (TSHR) signaling pathway (AID 1259385; calls by dose curve; further: nearly all actives have a fitted effect of over 20% in size)
Thyrotropin receptor (Homo sapiens), sequence (P16473 whole entry, looked up): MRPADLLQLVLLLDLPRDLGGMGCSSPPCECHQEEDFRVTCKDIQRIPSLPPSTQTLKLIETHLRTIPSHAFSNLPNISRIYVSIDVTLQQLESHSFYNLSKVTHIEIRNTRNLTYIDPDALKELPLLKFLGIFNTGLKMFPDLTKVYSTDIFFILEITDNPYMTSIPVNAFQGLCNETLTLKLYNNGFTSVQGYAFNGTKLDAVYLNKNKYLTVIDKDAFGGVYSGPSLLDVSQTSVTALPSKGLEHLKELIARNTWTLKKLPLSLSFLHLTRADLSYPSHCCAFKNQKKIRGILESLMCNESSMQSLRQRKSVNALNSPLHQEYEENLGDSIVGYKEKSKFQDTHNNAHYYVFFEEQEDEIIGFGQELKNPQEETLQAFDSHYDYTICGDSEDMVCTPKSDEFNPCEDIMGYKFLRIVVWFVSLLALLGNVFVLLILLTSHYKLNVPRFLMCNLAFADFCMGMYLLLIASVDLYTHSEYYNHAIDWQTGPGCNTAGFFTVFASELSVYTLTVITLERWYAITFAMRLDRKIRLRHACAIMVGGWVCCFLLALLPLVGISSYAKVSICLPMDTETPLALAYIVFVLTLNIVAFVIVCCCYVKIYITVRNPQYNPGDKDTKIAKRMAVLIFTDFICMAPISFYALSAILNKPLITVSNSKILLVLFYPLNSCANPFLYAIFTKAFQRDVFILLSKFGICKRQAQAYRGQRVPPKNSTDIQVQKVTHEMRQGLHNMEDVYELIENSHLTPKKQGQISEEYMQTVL
In short: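 Antagonist mode: compound-treated TSHR-expressing HEK293 cells were stimulated with 1.5 ng/mL TSH (final) in presence of Ro20-1724 for 30 min at RT. HTRF cAMP detection after 1 h; each compound tested at 15 concentrations, triplicate.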

[17] = target: Estrogen receptor beta (Homo sapiens) (UniProt Q92731); experiment: qHTS assay to identify small molecule antagonists of the estrogen receptor beta (ER-beta) signaling pathway (AID 1259378; active means well fitted inhibition curve with a large enough effect in the signal ratio in the repeat runs, not every such curve was filed as active; the % refers to the signal ratio)
In short: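 Antagonist mode: compounds added to beta-lactamase reporter HEK293T ER-beta-UAS cells stimulated with E2 (1nM final), 16 hr at 37C. LiveBLAzer B/G FRET substrate, 2 hours room temperature, fluorescence read-out.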

Measured: Potency

CC(C)NCC(O)COc1ccc(CCOCC2CC2)cc1 (stereo not drawn)
not listed: [14] | [15] | [16] | [17]
inactive: all other assays above

CCCCC(=O)O[C@]1(C(=O)CO)[C@H](C)C[C@H]2[C@@H]3CCC4=CC(=O)C=C[C@]4(C)[C@@]3(F)[C@@H](O)C[C@@]21C
not listed: [9] | [17]
inactive: all other assays above

Cc1cc(NS(=O)(=O)c2ccc(N)cc2)nc(C)n1
not listed: [16]
inactive: all other assays above

CCc1nnc(NS(=O)(=O)c2ccc(N)cc2)s1
not listed: [14]
inactive: all other assays above

OCc1ccccc1O
not listed: [9] | [14] | [17]
inactive: all other assays above

C[C@]12CCC(=O)C=C1CC[C@@H]1[C@@H]2CC[C@@]2(C)[C@H]1CC[C@]2(O)C(=O)CO
not listed: [9] | [17]
inactive: all other assays above

CN1C(=O)CC(c2ccccc2)C1=O (stereo not drawn)
not listed: [9] | [14] | [17]
inactive: all other assays above

Oc1ccccc1C=NCc1ccccc1
not listed: [13] | [14]
inactive: all other assays above

CC(C)NC[C@@H](O)COc1cccc2ccccc12
not listed: [9] | [11] | [12] | [14] | [15] | [16] | [17]
inactive: all other assays above
